The values that follow come from PubChem BioAssay.

The nature of assay [1]: liver-stage malaria parasite load reduction – cell-based, known kinase inhibitor set, luminescence, hepatoma host viability (AID 624392; call rule not given here;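 also: infected cells incubated roughly two days before readout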). Conditions: Plasmodium liver stage in hepatoma cells, luciferase luminescence, concentration not given here; liver cell % of control: measured here: host liver cell viability; parasite % of control: stronger effect = lower value.
Assay [2] in a line: altered dexamethasone sensitivity, NF-kB reporter, cell-based, luciferase, IL-1B stimulus (AID 624486; call rule not given here;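 as to percent of negative control (+Dex): 100% = mean signal of vehicle control wells on the plate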). The settings on record: IL-1B + dexamethasone, luminescence; percent of negative control (+Dex): actives lie on both sides, concentration not given here; z-score: measured here: IL-1B alone, no Dex.
The nature of assay [3]: C. elegans survival during P. aeruginosa infection – whole organism (AID 651566; call rule not given here;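 also: tested at 14 µM; sign flipped so higher z means a lower ratio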). The settings on record: C. elegans killed by P. aeruginosa, survival ratio.
Assay [4] in a line: pro-inflammatory signaling induction in mouse macrophages – cell-based, murine, luminescence (AID 652131; call rule not given here). Conditions: murine macrophage pro-inflammatory reporter, stronger effect = higher value.
In assay [5] the target is Cellular tumor antigen p53 (Homo sapiens) (UniProt P04637). Briefly: GFP-p53 level modulators in HPV16+ cells – imaging, known kinase inhibitor set, EGFP/DsRed ratio (AID 1053116; call rule not given here;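 also: cells exposed to compounds for 24 h at 37 °C before reading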). Conditions: GFP-p53 stability, stronger effect = higher value; EGFP object count: measured here: GFP-p53 positive objects count.
Cellular tumor antigen p53 (Homo sapiens), sequence (P04637 whole entry, looked up): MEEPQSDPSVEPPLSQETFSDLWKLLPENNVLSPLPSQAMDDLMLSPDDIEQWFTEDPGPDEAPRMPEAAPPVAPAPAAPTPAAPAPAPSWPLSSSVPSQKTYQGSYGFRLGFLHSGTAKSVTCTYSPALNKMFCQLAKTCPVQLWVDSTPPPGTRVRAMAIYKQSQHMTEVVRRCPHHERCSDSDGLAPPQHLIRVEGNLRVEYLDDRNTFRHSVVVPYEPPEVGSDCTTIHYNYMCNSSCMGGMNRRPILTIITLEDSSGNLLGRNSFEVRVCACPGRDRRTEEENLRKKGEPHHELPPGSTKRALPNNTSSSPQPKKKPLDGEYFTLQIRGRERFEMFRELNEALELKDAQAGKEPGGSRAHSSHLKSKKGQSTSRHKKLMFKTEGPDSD
The nature of assay [6]: inducers of IRF3 signaling, differentiated THP-1 – cell-based, PMA-stimulated THP-1, luminescence (AID 1053176; call rule not given here). The settings on record: PMA-differentiated THP-1, IRF3 reporter luminescence; stronger effect = higher value.
Assay [7] in a line: MELAS cybrid and Rieske KO viability enhancers – cell-based, MELAS cybrids, Rieske KO mouse fibroblasts, CellTiter-Glo, primary screen (AID 1508586;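 active = mean z-score across replicates of 1.96 or higher in either the MELAS or the Rieske mutant cell line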;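 also: z relative to plate mean and SD of compound and empty wells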). Conditions: low glucose. Background: Cellular ATP, detected with luciferase, serves as a proxy for viable cell number.
The nature of assay [8]: viability loss with induced miR-34 in A549 – imaging, A549 dox-inducible miR-34, nuclei and caspase counts, primary screen (AID 1347080;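 active = compounds whose cell count with miR-34 switched on is under 0.7 times the count with it off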). Conditions: A549 miR-34 inducible, Hoechst nuclei count, 48 h.
Assay [9] can be described thus: viability loss in pontine glioma line – cell-based, SU-DIPG-XVII, MIPE5.0, CellTiter-Glo, qHTS, dose response (AID 1347060; cut-off not given, nearly all actives have AC50 up to about 26 µM). Conditions: CellTiter-Glo ATP luminescence.
Assay [10] in a line: viability loss in pontine glioma line – cell-based, SU-DIPG-XIII, MIPE4.0, CellTiter-Glo, qHTS, dose response (AID 1347061; cut-off not given, nearly all actives have AC50 up to about 37 µM;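 also: cells exposed to compound for 48 hours before readout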). Conditions: CellTiter-Glo ATP luminescence.
The nature of assay [11]: viability loss in pontine glioma line – cell-based, JHH-DIPG-1, MIPE4.0, CellTiter-Glo, qHTS, dose response (AID 1347062; cut-off not given, nearly all actives have AC50 up to about 27 µM). The settings on record: JHH-DIPG-1 viability, CellTiter-Glo ATP luminescence.
Assay [12] is described as follows: viability loss in pontine glioma line – cell-based, SU-DIPG-IV, MIPE4.0, CellTiter-Glo, qHTS, dose response (AID 1347063; cut-off not given, nearly all actives have AC50 up to about 30 µM;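 also: compound exposure lasted 48 hours before the viability readout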). Conditions: CellTiter-Glo ATP luminescence.
The nature of assay [13]: viability loss in pontine glioma line – cell-based, SU-DIPG-XXV, MIPE5.0, CellTiter-Glo, qHTS, dose response (AID 1347065; cut-off not given, nearly all actives have AC50 up to about 26 µM;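 also: cells exposed to compound for 48 hours before ATP readout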). The settings on record: CellTiter-Glo ATP luminescence.
Assay [14] is described as follows: growth inhibition of DIPG cells – cell-based, MIPE4.0 library, CellTiter-Glo luminescence, qHTS (AID 1347066; cut-off not given, nearly all actives have AC50 up to about 30 µM;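 also: cells exposed to compound for 48 hours before readout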). Conditions: SU-DIPG-VI viability, CellTiter-Glo ATP luminescence.
Assay [15] in a line: growth inhibition of DIPG cells – cell-based, MIPE5.0 library, qHTS (AID 1347068; cut-off not given, nearly all actives have IC50 up to about 30 µM). Conditions: SU-DIPG-XXV viability. (In general: In qHTS, concentration-response curves come from the screen itself.)
A short description of assay [16]: compounds altering HSF1 focus formation in cells – imaging, Selleck Cancer Library (AID 1347162; in the data active = plate-normalised HSF1 focus index below about 0.46). Conditions: human cells, HSF1 nuclear foci imaging, at 10 µM; SSMD: measured here: HSF1 foci SSMD mean; cell count: measured here: cell number; plate-normalised HSF1 focus index: stronger effect = lower value.
Assay [17] in a line: drug combination growth inhibition, ovarian cancer – cell-based, oncology-focused library, rucaparib conditional, profiling panel (AID 1508598). The settings on record: patient-derived ovarian cancer cells, CellTiter-Glo viability, 144 h, stronger effect = lower value.
Assay [18] can be described thus: galactose survival enhancers in mitochondrial complex I cybrids – cell-based, galactose medium, ATP luminescence, primary screen (AID 1645843;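 active = z-score of at least 1.8 in each of two replicates, scored against plate mean and spread of sample wells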;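 also: positive z means more ATP and so rescue of galactose-driven cybrid death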). The settings on record: complex I mutant cybrid cells, 72 h, stronger effect = higher value.
The mark [19] stands for this setting: MELAS cybrid survival, CellTiter-Glo 48 h, stronger effect = higher value.
Where [20] appears, read: Rieske KO mouse fibroblast survival, CellTiter-Glo 72 h.

Values joined by “and” are separate entries in the source; they are usually repeats but may differ in a detail not shown here. Equal values may be shown once. Inconclusive results are not listed. Active and inactive are the calls of the source.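 The calls were made as follows, unless noted: active = normalized viability below 100% at a tested concentration; inactive = the rest.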

`Oc1cccc(-c2nc(-c3ccccc3)[nH]c2-c2ccncc2)c1` had a liver cell % of control in assay [1] of 111%. Also, in [1], the parasite % of control is 13.2% (active). Besides, in assay [2], the percent of negative control (+Dex) was 124% (inactive). For the same compound, the z-score is 1.75 in assay [2]; 0.81 (inactive) in assay [3]; 1.63 (inactive) in assay [4]; -0.947 (inactive) in assay [7] (setting [19]); -0.653 in assay [7] (setting [20]). In assay [5], the EGFP object count was 2.5. For the same compound, the EGFP/DsRed ratio in assay [5] is 0.0183 (inactive). Besides, the fraction signal in assay [6] was 0.0025 (inactive).

For the compound `Cn1cc(C2=C(c3cn(CCCN)c4ccccc34)C(=O)NC2=O)c2ccccc21`, in assay [1], the liver cell % of control was found to be 148% and the parasite % of control was 23.2% (inactive). For the same compound, in assay [2], the percent of negative control (+Dex) was 104% (inactive) and the z-score was -0.65. Besides, in [5], the EGFP object count came out at 39 and the EGFP/DsRed ratio was 0.871 (inactive). For the same compound, the fraction signal in assay [6] was -0.0135 (inactive). In assay [8] (stronger effect = lower value, cell number ratio, induced over uninduced), the fold change was 1.52 (inactive). Further, in assay [8] (measured here: relative caspase fold change +Dox/-Dox), the fold change turned out to be 0.871. This compound also displayed a cell count in assay [8] (measured here: total cells with miR-34 induction, stronger effect = lower value) of 5190. Moreover, in assay [8] (measured here: total cells without miR-34 induction), the cell count worked out at 3420.

Compound `CN(c1ccc(NC(=O)Nc2ccc(OC(F)(F)F)cc2)cc1)c1ccnc(Nc2cccc(S(N)(=O)=O)c2)n1` returned a liver cell % of control in assay [1] of 58.3%. For the same compound, the parasite % of control in assay [1] is 13.1% (inactive). Further, in assay [2], the percent of negative control (+Dex) was 81.5% (inactive). Further, the z-score in [2] was -0.645; in assay [3], 1.04 (inactive); in [4], -1.34 (inactive); in assay [7] (setting [19]), -1.15 (inactive); in [7] (setting [20]), 0.249. Moreover, the EGFP object count in [5] is 7.5. Further, the EGFP/DsRed ratio in [5] was 0.0983 (inactive). The fraction signal in assay [6] was -0.001 (inactive).

In turn, `NC(=O)c1ccc(-c2nc(-c3ccc4c(c3)OCO4)c(-c3ccccn3)[nH]2)cc1` yielded a liver cell % of control in assay [1] of 92.1%. For the same compound, the parasite % of control in [1] was 99.9% (inactive). Moreover, the percent of negative control (+Dex) in assay [2] was 92% (inactive). The z-score in assay [2] was 0.215; in [3] it was -0.47 (inactive); in [4] it was 5.36 (inactive); in assay [7] (setting [19]) it was -0.87 (inactive) and -0.497 (inactive); in [7] (setting [20]) it was -0.512 and 0.389; in assay [18], -0.03 (inactive). For the same compound, the EGFP object count in [5] is 5.5. The EGFP/DsRed ratio in assay [5] is 0.161 (inactive). For the same compound, in assay [6], the fraction signal was -0.007 (inactive). Besides, the compound was classed as inactive in assay [9], in assay [10], in assay [11], in [12], in [13] and in assay [14]. In addition, the result in assay [15] was inactive. In assay [16], this compound registered an SSMD of 0.986. The compound also returned a cell count in [16] of 7590. In addition, the plate-normalised HSF1 focus index in assay [16] is 1.06 (inactive). The viability in assay [17] (at 0.000305 µM, OCI-C5x cells, with rucaparib 10 µM, 100% = cells with rucaparib alone) was 134% (inactive); in [17] (at 0.000305 µM, OCI-C5x cells, without rucaparib), 138% (inactive); in [17] (at 0.000305 µM, OCI-P5x cells, with rucaparib 20 µM, 100% = cells with rucaparib alone) it was 116% (inactive); in assay [17] (at 0.000305 µM, OCI-P5x cells, without rucaparib), 105% (inactive); in [17] (at 0.00122 µM, OCI-C5x cells, with rucaparib 10 µM, 100% = cells with rucaparib alone), 135% (inactive); in assay [17] (at 0.00122 µM, OCI-C5x cells, without rucaparib), 143% (inactive). Further, the viability in assay [17] (at 0.00122 µM, OCI-P5x cells, with rucaparib 20 µM, 100% = cells with rucaparib alone) is 110% (inactive); in [17] (at 0.00122 µM, OCI-P5x cells, without rucaparib) it was 103% (inactive); in [17] (at 0.00488 µM, OCI-C5x cells, with rucaparib 10 µM, 100% = cells with rucaparib alone) it was 139% (inactive); in assay [17] (at 0.00488 µM, OCI-C5x cells, without rucaparib), 135% (inactive); in [17] (at 0.00488 µM, OCI-P5x cells, with rucaparib 20 µM, 100% = cells with rucaparib alone), 108% (inactive); in [17] (at 0.00488 µM, OCI-P5x cells, without rucaparib) it was 99.5% (active). Moreover, the viability in assay [17] (at 0.0195 µM, OCI-C5x cells, with rucaparib 10 µM, 100% = cells with rucaparib alone) was 136% (inactive); in assay [17] (at 0.0195 µM, OCI-C5x cells, without rucaparib), 143% (inactive); in assay [17] (at 0.0195 µM, OCI-P5x cells, with rucaparib 20 µM, 100% = cells with rucaparib alone) it was 112% (inactive); in assay [17] (at 0.0195 µM, OCI-P5x cells, without rucaparib), 101% (inactive); in [17] (at 0.0781 µM, OCI-C5x cells, with rucaparib 10 µM, 100% = cells with rucaparib alone) it was 130% (inactive); in assay [17] (at 0.0781 µM, OCI-C5x cells, without rucaparib) it was 147% (inactive). Besides, the viability in assay [17] (at 0.0781 µM, OCI-P5x cells, with rucaparib 20 µM, 100% = cells with rucaparib alone) is 106% (inactive); in assay [17] (at 0.0781 µM, OCI-P5x cells, without rucaparib), 94.4% (active); in assay [17] (at 0.313 µM, OCI-C5x cells, with rucaparib 10 µM, 100% = cells with rucaparib alone) it was 130% (inactive); in assay [17] (at 0.313 µM, OCI-C5x cells, without rucaparib), 146% (inactive); in assay [17] (at 0.313 µM, OCI-P5x cells, with rucaparib 20 µM, 100% = cells with rucaparib alone), 105% (inactive); in assay [17] (at 0.313 µM, OCI-P5x cells, without rucaparib), 102% (inactive). The viability in [17] (at 1.25 µM, OCI-C5x cells, with rucaparib 10 µM, 100% = cells with rucaparib alone) was 146% (inactive); in assay [17] (at 1.25 µM, OCI-C5x cells, without rucaparib), 153% (inactive); in assay [17] (at 1.25 µM, OCI-P5x cells, with rucaparib 20 µM, 100% = cells with rucaparib alone), 114% (inactive); in assay [17] (at 1.25 µM, OCI-P5x cells, without rucaparib), 92.1% (active); in assay [17] (at 5 µM, OCI-C5x cells, with rucaparib 10 µM, 100% = cells with rucaparib alone), 198% (inactive); in assay [17] (at 5 µM, OCI-C5x cells, without rucaparib), 187% (inactive). Further, the viability in [17] (at 5 µM, OCI-P5x cells, with rucaparib 20 µM, 100% = cells with rucaparib alone) is 102% (inactive); in assay [17] (at 5 µM, OCI-P5x cells, without rucaparib) it was 93.9% (active).

A word on the viability: it is a read-out of living cells in per cent, often relative to untreated cells.
